Assay outcomes from PubChem.
Only a sample is shown.
aSyn UTR act – Activators working through SNCA 5'UTR binding (MLPCN) | activity score, % (tested at 7.5 µM), hits read low | 300,000 tested, 7.1% active | alpha-synuclein 5'UTR reporter, activators screen | AID 1814; in the data active means activity score below about -60%
A number is an active result; i = inactive.

SMILES	aSyn UTR act
COc1ccc(-c2nc3cc(NC(=S)NC(=O)Cc4ccccc4)ccc3o2)cc1	-143
CN(C)S(=O)(=O)c1ccc(C(=O)Nc2ccc3ncccc3c2)cc1	-86
CC(=O)Nc1ccc(NC(=S)NC(=O)c2cc3ccccc3o2)cc1	-71
CSc1ccccc1NC(=O)COc1ccccc1C	-107
C/C(=N\Nc1ccccn1)c1ccc(C(C)C)cc1	-132.5
O=C(N/N=C1/CC2C=CCC12)c1cccs1 (stereo not drawn)	-75
CCCC(=O)c1ccc(N2CCCC2)c(F)c1	-139.3
CCCCCc1ccc(-c2cn(Cc3ccc(C)cc3)nn2)cc1	-99.5
CCOc1ccc(NC(=O)/C=C/c2ccccc2)c([N+](=O)[O-])c1	-146.8
Cc1csc(NC(=O)NCC2CCCC(CNC(=O)Nc3nc(C)cs3)C2)n1 (stereo not drawn)	-66.0
S=C(Nc1ccc2c(c1)OCCO2)Nc1ccc2c(c1)OCO2	-75
N#Cc1ccccc1CSc1nnc(-c2ccncc2)o1	-113.8
Cc1c(Cl)ccc2sc(NC(=O)C3CC3)nc12	-84.7
Cc1ccc(/C=C/C2=NN(C)C(=O)CC2)cc1	-104.3
O=C(N=c1nc2ccccn2s1)c1ccccc1	-180
COc1ccc(/C=N/Nc2nnc(Cc3ccccc3)c(=O)[nH]2)cc1OC	-67
N/C(=N\OC(=O)C1CCCCC1)c1ccccn1	-118.8
COc1ccc(-c2cc(C(=O)N3CCOCC3)no2)cc1	i
Cc1cc(C)c(NC(=O)NC(=O)c2cccc(F)c2)c(C)n1	-69
Cc1oc2c(cc(NS(=O)(=O)c3ccc4c5c(cccc35)C(=O)N4)c3ccccc32)c1C(=O)OC(C)C	-68.8
O=[N+]([O-])c1cc2c(c(CSc3ncccn3)c1)OCOC2	-63
c1csc(CSc2nnc3sc4ccccc4n23)c1	-81
O=C(NNC(=S)Nc1ccc(Cl)cc1)c1ccccc1	-87
O=C(N/N=C/c1ccc([N+](=O)[O-])s1)c1ccccc1	i
CC(C)(C)OC(=O)N/N=C\c1ccc(OC(=O)c2cccs2)cc1	-91
SMILES	aSyn UTR act
COc1ccc(C(=O)NCc2cc3ccccc3n2C)cc1	-92.4
O=C(Cc1ccc(Br)cc1)NCc1ccccc1	-67
COc1ccc(N/C(C)=C/C(=O)c2ccccc2)cc1	-150.9
COc1ccc(CNC(=O)c2ccc(-c3ccccc3)cc2)cc1	-115
COc1ccc(-c2c(C)nn(-c3ccccc3)c2N)cc1	-110
Cc1cc(C)n(-c2ccc3cccc(NS(C)(=O)=O)c3n2)n1	i
COc1ccc(C(=O)C(CN2CCOCC2)c2ccccc2)cc1 (stereo not drawn)	-80
Cc1ccc(NCC(=O)c2ccc([N+](=O)[O-])cc2)cc1	-115
Cc1cc(C)n2c(Br)c(CSc3nc4ccccc4o3)nc2n1	-87
Cc1nc2cc(-c3ccccc3)nn2c(C)c1CCC(=O)N1CCN(c2ccccc2)CC1	i
Cc1cccc(NC(=O)c2cc(-c3ccc(C)c(C)c3O)n[nH]2)c1	-210.5
Clc1ccc2nc3c4ccccc4cnn3c2c1	-160
C/C(=N\Nc1nc2ccccc2[nH]1)c1ccc(Cl)s1	-104.3
CN(c1ccc(C(=O)Nc2ccc3c(c2)OCCO3)cc1)S(C)(=O)=O	-149
N/C(=N\OC(=O)c1ccc2c(c1)OCO2)c1cccnc1	-139
CC(C)(C)c1ccc(C(=O)NCCOc2ccccc2F)cc1	i
CC1(C)CCC(=O)N2CC[C@H]3C[C@H](OC(=O)Nc4ccc(Br)cc4)C[C@@H]1[C@H]32	-68
CC1CCc2nc3sc4c(c3c(N)c2C1)CCCC4 (stereo not drawn)	-132
COc1cc2c(c(OC)c1OC)-c1ccc(OC)c(=O)cc1C(NC(C)=O)CC2 (stereo not drawn)	i
Cc1cccc(NC(=O)Nc2cc(C)on2)c1	-73
Cc1c(NC(=O)c2ccc(Br)o2)cccc1C(=O)O	-86
N/C(=C\C(=O)c1cc(Cl)ccc1O)C(Cl)(Cl)Cl	-80
O=C(Nc1cccc(F)c1)c1ccc2c(c1)OCO2	-149
O=C(CSc1nc2ccccc2s1)N/N=C/c1ccccc1C(=O)O	-90.3
Cc1cc(C(=O)Nc2cc(C(C)(C)C)on2)c(C)o1	-147
SMILES	aSyn UTR act
Cc1ccc(NC(=O)C(=O)NCC2CCCO2)cc1C (stereo not drawn)	-96
Cc1cc(=O)oc2cc(NC(=O)c3cccc(Br)c3)ccc12	-166
CCC(=O)NC(=S)Nc1ccc(NC(=O)c2ccco2)cc1	-86
CCO[C@@H]1OC(C(=O)NCc2nc3ccccc3[nH]2)=C[C@H](C2CC2)[C@H]1CCCO	-119
CC(/C=C/c1ccc2c(c1)OCO2)=N/NC(=O)CNc1ccc(C)cc1	-62
CCCn1c(O)c(N=Nc2ccc3ccccc3n2)c2ccccc21	-177
COc1ccc(OCc2cc(C(=O)NC(C)Cn3cncn3)no2)c(Cl)c1 (stereo not drawn)	-62
COc1ccc(C(=O)NC2=NCCS2)cc1	-91
CNC(=S)N/N=C/c1ccc(N(C)C)cc1	-88.7
O=C(O)c1ccc(-c2nc(-c3ccccc3Cl)cs2)cc1	-118.4
N/C(=N\OC(=O)CC1CCCCC1)c1ccccn1	-90
CCc1c(C)sc(NC(=O)c2ccco2)c1C#N	-104
O=C(N/N=C1\CCc2ccccc21)c1ccc(O)cc1	-75
c1ccc(-c2nnc(-c3ccncc3)nc2-c2ccccc2)cc1	-105.1
C/C(=N\NC(=O)c1ccoc1C)c1cccnc1	-117.3
Cc1cc(C)cc(-c2nc(-c3ccncc3)no2)c1	-149
Cc1nc(NC(=O)CN2CCOCC2)sc1-c1ccccc1	-74.2
O=c1c2c3c(sc2nc2n1N=C(c1cccs1)CS2)CCCC3	-166
CN(C)c1ccc(Nc2ccc([N+](=O)[O-])cn2)cc1	-162
Cc1nc2ccc(CN(C)c3ccc(C(=O)N[C@@H](CCC(=O)O)C(=O)O)s3)cc2c(=O)[nH]1	i
CCc1cccc2c1NC(=O)C21N2CCCC2C(C(=O)c2ccc3ccccc3c2)C12C(=O)Nc1ccccc12 (stereo not drawn)	-97
C/C(=N\Nc1nc2ccccc2[nH]1)c1ccc2c(c1)OCCO2	-88
COc1ccc2nc(N3CCCCC3)c(C#N)cc2c1	-110
CCN(CC)C(=O)CSc1nc2ccc(NC(=O)CSc3nccn3C)cc2s1	-65.5
O=C(Nc1ccc(F)c(Cl)c1)c1ccc2c(c1)OCO2	-211
SMILES	aSyn UTR act
CC(=O)NCCN=C(C)c1sc2ccccc2c1O	-70.9
COc1ccc(CCn2c(C3CCCCC3)nc3c(c(=O)c4ccccc4n3C)c2=O)cc1	i
Brc1ccc(-c2ncc3ccccn23)cc1	-130
Cc1ccc2nc(SCC(=O)Nc3cc(C(F)(F)F)ccc3N3CCOCC3)[nH]c2c1	i
O=C(c1ccc2nc(N3CCCCC3)sc2c1)N1CCN(c2ccccn2)CC1	-112
CCSc1ccc(NC(=O)c2cccnc2)cc1	-66
O=C(NCCc1ccccc1)c1ccc(Cl)cc1[N+](=O)[O-]	-167
COc1ccc(NC(=O)CSc2nnc(-c3cccc(O)c3)o2)cc1	-110
CC(=O)Nc1nc(C)c(-c2csc(Nc3cccc([N+](=O)[O-])c3)n2)s1	i
CC1(C)Cc2c(sc3nc(-c4cc5ccccc5o4)n(N)c(=O)c23)CO1	-203
S=c1[nH]nc(-c2ccn[nH]2)n1-c1ccccc1Cl	-86
Cc1ccsc1C(=O)N/N=C/c1ccc2c(c1)OCO2	-99
CCOc1ccc2oc(C(=O)Nc3ccc4c(c3)OCO4)c(C)c2c1	-176
CCOCC(=O)Nc1c(C(=O)Nc2ccc(OC)cc2OC)oc2ccccc12	-82
Cc1ccc(C)c(NC(=O)c2cc3ccccn3n2)c1	-196
COc1ccc(NC(=O)C(=O)NCC(c2ccco2)N2CCc3ccccc32)cc1 (stereo not drawn)	i
O=C(O)c1cccc(N/N=C/C2=C(Cl)c3cc(Cl)ccc3SC2)c1	-103
CCCC(=O)Nc1ccc(-c2nc3cc(C)c(C)cc3o2)c(O)c1	-129
C=CCN1C(=O)c2cccc3c(N4CCCCC4)ccc(c23)C1=O	-66
Cc1ccc(S(=O)(=O)c2ccc([N+](=O)[O-])cn2)cc1	-73.0
